Test [1] is described as follows: P. berghei load reduction in hepatocytes – cell-based, HepG2, luciferase luminescence, HepG2 viability, primary screen (AID 624349; in the data active means parasite load remaining mostly below about 12%, no sharp cut-off; inactive means mostly above about 10%;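 further: 100% = mean of DMSO negative control wells on the same plate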). Conditions: P. berghei liver stage in HepG2, luciferase luminescence, concentration not given here; parasite load remaining: stronger effect = lower value; viability: measured here: HepG2 viability without parasites.
Test [2] can be described thus: Wnt pathway potentiators raising nuclear beta-catenin – imaging, WNT3A-conditioned medium, mouse C2C12, NPC library, primary screen (AID 1117326). Conditions: stronger effect = higher value.
The nature of test [3]: stimulators of insulin release from INS-1E, primary screen, cell-based, 5 mM glucose, NPC library (AID 1117329;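 active means compound raises insulin release from rat beta cells at 5 mM glucose, no numeric limit stated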). Conditions: rat INS-1E insulin secretion, at 10 µM, stronger effect = higher value.
Test [4] is described as follows: growth inhibition of GSK3B-pretreated HCT116 cells – cell-based, CellTiter-Glo, 0.2 to 20 µM (AID 1117336;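 active means compounds lowering colon cancer cell viability after pretreatment blocking the GSK3B kinase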). The following applies: HCT116 viability after GSK3B inhibitor, at 20 µM, stronger effect = higher value. In general terms: ATP-based viability assays read luminescence as a measure of living cells.
Test [5] in a line: inhibition of endothelial tube formation, primary screen, imaging, VEGF stimulated, CD31 staining, tube area, NPC library (AID 1117340;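 active means compound that reduces growth-factor-driven endothelial tube area in a mixed cell culture, no cutoff stated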). Conditions: VEGF-stimulated ADSC/ECFC co-culture, at 10 µM, stronger effect = higher value.
Test [6] is described as follows: GLP1 release stimulators, primary, NCI-H716, NPC library (AID 1117341;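 active means compound raises GLP1 secretion from the human gut endocrine cells, with no numeric limit stated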). The following applies: NCI-H716 cells, at 10 µM, stronger effect = higher value.
The nature of test [7]: HCT116 colon cancer cell growth inhibition, primary screen, CellTiter-Glo luminescence, NPC library (AID 1117342;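 active means compounds that lower survival of HCT116 colon cancer cells in the luminescence readout, no numeric limit stated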). The following applies: at 20 µM (top of the series).
Test [8] in a line: reduced SW480 viability measured with CellTiter-Glo, NPC library, primary (AID 1117343;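 active means compounds that lower viability of the colon cancer cells in the luminescence readout, with no numeric limit stated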). Conditions: CellTiter-Glo luminescence; at 20 µM (top of the series).
The nature of test [9]: NPC library primary testing for decreased DLD-1 cell viability via CellTiter-Glo (AID 1117346;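 active means compounds that lower survival of DLD-1 colon cancer cells in the luminescence readout, no cutoff given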). Conditions: DLD-1 viability, CellTiter-Glo luminescence; at 20 µM (top of the series).
Test [10] in a line: EMT-state selective cytotoxicity in co-culture – imaging, PC-3E GFP, TEM4-18 mCherry, primary screen (AID 1345086;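 active means compounds killing one labelled cell type while sparing the other, by normalised counts and ratio limits, not self-fluorescent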;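 on all read-outs here: cells exposed to compound for 72 h before imaging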;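 on red/green cell ratio (normalised): normalised mesenchymal count divided by normalised epithelial count so high means epithelial killing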). The following applies: PC-3E GFP / TEM4-18 mCherry co-culture, imaging cell counts, at 1 µM; for red/green cell ratio (normalised): actives lie on both sides.
The test system of test [11] is Aerobactin synthetase IucA (Klebsiella pneumoniae hvKP1). Description: IucA enzyme inhibition, primary screen, biochemical, Spectrum library (AID 1346200; call rule not given here;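 further: 100% = wells without compound and 0% = wells lacking enzyme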). The following applies: malachite green pyrophosphate, A620, at 8 µM, stronger effect = lower value.
The nature of test [12]: viability loss with induced miR-34 in A549 – imaging, A549 dox-inducible miR-34, nuclei and caspase counts, primary screen (AID 1347080;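 active means compounds whose cell count with miR-34 switched on is under 0.7 times the count with it off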). Conditions: A549 miR-34 inducible, Hoechst nuclei count, 48 h.
Test [13] deals with NAD(+) hydrolase SARM1 (Homo sapiens) (UniProt Q6SZW1). Description: blocking NAD cleavage by SARM1 SAM-TIR – cell lysate, NAD-Glo luminescence (AID 1508614;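 active means compound whose remaining NAD level is above about 45 nM, limit read from the data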). The following applies: SAM-TIR HEK293T lysate NADase, at 1 µM, stronger effect = higher value.
In test [14] the target is Mitogen-activated protein kinase 7 (Homo sapiens) (UniProt Q13164). Description: Gal4-ERK5 driven luciferase induction – cell-based, HTS, primary screen (AID 1508626;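 active means luciferase signal above three times the same-plate solvent-only control wells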;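 further: luciferase driven by Gal4-ERK5 fusion binding five Gal4 sites before minimal TATA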). Conditions: HeLa Gal4-ERK5 transactivation, 18 h, at 5 µM, stronger effect = higher value.
Test [15] can be described thus: MELAS cybrid and Rieske KO viability enhancers – cell-based, MELAS cybrids, Rieske KO mouse fibroblasts, CellTiter-Glo, primary screen (AID 1508586;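 active means mean z-score across replicates of 1.96 or higher in either the MELAS or the Rieske mutant cell line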;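 further: z relative to plate mean and SD of compound and empty wells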). The following applies: low glucose.
Test [16] in a line: galactose survival enhancers in mitochondrial complex I cybrids – cell-based, galactose medium, ATP luminescence, primary screen (AID 1645843;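 active means z-score of at least 1.8 in each of two replicates, scored against plate mean and spread of sample wells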;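 further: positive z means more ATP and so rescue of galactose-driven cybrid death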). Conditions: complex I mutant cybrid cells, 72 h, stronger effect = higher value.
Test [17] deals with 6-phosphogluconate dehydrogenase, decarboxylating (Homo sapiens) (UniProt P52209). Description: inhibition of human phosphogluconate dehydrogenase – biochemical, recombinant enzyme, NADPH absorbance, primary screen (AID 1159550;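 active means at least 20% inhibition of 6-phosphogluconate dehydrogenase activity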). The following applies: recombinant 6PGD, NADPH absorbance 341 nm; at 10 µM; stronger effect = higher value.
[18] abbreviates: measured here: epithelial PC-3E GFP cell survival.
The mark [19] stands for this setting: measured here: mesenchymal TEM4-18 mCherry cell survival.
Setting [20] is: measured here: relative caspase fold change +Dox/-Dox.
The mark [21] stands for this setting: measured here: total cells with miR-34 induction, stronger effect = lower value.
Where [22] appears, read: measured here: total cells without miR-34 induction.

Each structure is given as a SMILES string. Where “and” joins values, the source holds several entries; their conditions need not be identical. Equal entries are not always repeated. Calls of active or inactive are those of the source. Unless noted, no stated cut-off is given here; in the data, active means nuclear beta-catenin stimulation mostly above about 4.2% (no sharp cut-off); inactive means mostly below about 10%.

NAD(+) hydrolase SARM1 (Homo sapiens), sequence (Q6SZW1 whole entry, looked up, the tested form may be a part): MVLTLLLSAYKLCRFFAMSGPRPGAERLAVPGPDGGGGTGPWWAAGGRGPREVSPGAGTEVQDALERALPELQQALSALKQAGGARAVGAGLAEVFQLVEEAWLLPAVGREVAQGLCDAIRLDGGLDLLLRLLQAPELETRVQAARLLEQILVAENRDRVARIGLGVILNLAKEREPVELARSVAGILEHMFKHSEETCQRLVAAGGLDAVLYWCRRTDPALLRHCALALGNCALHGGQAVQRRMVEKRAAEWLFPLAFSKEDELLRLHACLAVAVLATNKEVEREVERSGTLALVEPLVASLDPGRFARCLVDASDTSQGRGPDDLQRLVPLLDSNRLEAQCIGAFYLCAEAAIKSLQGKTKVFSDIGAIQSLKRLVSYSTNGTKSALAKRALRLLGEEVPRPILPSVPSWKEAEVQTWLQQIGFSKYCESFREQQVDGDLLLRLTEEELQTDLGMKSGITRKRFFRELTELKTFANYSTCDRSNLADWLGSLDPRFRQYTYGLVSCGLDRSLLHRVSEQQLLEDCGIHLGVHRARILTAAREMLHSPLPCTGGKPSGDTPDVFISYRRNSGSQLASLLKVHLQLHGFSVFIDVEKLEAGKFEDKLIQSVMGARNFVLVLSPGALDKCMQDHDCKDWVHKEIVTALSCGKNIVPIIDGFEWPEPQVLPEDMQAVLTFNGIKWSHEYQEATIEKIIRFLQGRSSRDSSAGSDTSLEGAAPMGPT
Mitogen-activated protein kinase 7 (Homo sapiens), sequence (Q13164 whole entry, looked up, the tested form may be a part): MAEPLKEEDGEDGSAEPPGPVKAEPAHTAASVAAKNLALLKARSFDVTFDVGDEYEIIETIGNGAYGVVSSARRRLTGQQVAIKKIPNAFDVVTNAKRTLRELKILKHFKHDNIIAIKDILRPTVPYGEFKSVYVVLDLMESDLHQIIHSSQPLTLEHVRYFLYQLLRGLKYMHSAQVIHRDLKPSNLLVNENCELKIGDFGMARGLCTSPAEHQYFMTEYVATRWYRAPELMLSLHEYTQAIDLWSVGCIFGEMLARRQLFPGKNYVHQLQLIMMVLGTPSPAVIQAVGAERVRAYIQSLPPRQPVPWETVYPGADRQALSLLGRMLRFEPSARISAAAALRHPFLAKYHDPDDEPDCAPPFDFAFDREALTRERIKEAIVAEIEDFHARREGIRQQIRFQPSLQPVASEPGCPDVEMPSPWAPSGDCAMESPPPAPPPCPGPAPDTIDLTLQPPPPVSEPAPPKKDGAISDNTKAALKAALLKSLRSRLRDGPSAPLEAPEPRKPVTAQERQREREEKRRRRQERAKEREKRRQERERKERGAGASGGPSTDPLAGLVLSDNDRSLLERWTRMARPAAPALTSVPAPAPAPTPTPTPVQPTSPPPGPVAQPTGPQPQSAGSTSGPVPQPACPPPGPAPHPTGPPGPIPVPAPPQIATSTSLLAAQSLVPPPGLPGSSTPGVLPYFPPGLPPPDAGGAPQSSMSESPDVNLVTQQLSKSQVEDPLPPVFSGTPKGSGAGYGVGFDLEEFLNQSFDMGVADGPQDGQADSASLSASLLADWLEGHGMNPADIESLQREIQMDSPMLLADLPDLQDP
6-phosphogluconate dehydrogenase, decarboxylating (Homo sapiens), sequence (P52209 whole entry, looked up): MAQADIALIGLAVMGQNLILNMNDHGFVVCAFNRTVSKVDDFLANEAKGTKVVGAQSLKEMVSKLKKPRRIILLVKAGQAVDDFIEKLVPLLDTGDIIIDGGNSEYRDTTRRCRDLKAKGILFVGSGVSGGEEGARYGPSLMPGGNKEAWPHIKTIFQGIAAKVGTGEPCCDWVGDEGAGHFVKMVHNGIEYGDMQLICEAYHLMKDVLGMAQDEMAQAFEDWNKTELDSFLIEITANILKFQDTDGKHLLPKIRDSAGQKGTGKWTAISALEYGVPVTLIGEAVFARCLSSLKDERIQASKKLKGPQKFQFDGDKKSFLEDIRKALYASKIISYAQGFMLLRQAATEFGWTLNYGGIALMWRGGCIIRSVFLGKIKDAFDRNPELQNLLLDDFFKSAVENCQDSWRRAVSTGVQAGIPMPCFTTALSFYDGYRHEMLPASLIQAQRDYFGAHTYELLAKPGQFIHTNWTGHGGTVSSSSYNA

Take `N#Cc1nn(-c2c(Cl)cc(C(F)(F)F)cc2Cl)c(N)c1S(=O)C(F)(F)F` (stereo not given): the parasite load remaining in test [1] is 148% (inactive) and 35.4% (inactive). The viability (commonly a read-out of living cells in per cent, often relative to untreated cells) in [1] is 82.8% and 121%. The nuclear beta-catenin stimulation was 6.4% (inactive) in test [2] (at 10 µM) and 2.1% in test [2] (stimulation, at 2 µM). For the same compound, the insulin secretion stimulation in test [3] was 0.5% (inactive). Besides, the viability decrease in [4] was -53.1% (inactive). In addition, in test [5], the tube area decrease is 9.4% (inactive). Moreover, the GLP1 secretion stimulation in [6] is -1.4% (inactive). The inhibition of viability in test [7] was 17.3% (inactive). Moreover, the figures for the viability decrease (inhibition) in test [8] and in test [9] were 42.7% (inactive) and 6.4% (inactive), respectively. Further, the red/green cell ratio (normalised) in [10] was 0.9 (inactive). Further, the results for the normalised cell number in test [10] (setting [18]) and in test [10] (setting [19]) were 1 and 0.9, respectively. Besides, the activity remaining in test [11] is 115% (inactive). Besides, the fold change in test [12] (stronger effect = lower value) was 0.962 (inactive) and 0.928 (inactive); in test [12] (setting [20]) it was 1.07 and 3.63. The cell count in test [12] (setting [21]) is 4080 and 11800; in [12] (setting [22]) it was 4240 and 12700. In addition, in [13], the remaining NAD is 10 nM (inactive). Further, the luciferase signal in test [14] is 40 AU (inactive).

As for `C=C1C[C@@H]2[C@H](CC[C@]3(C)C(=O)CC[C@@H]23)[C@@]2(C)C=CC(=O)C=C12`, the parasite load remaining in test [1] is 41% (inactive). For the same compound, in [1], the viability turned out to be 86.7%. Moreover, the nuclear beta-catenin stimulation in [2] (at 10 µM) is 2.3% (inactive); in test [2] (stimulation, at 2 µM), -0.3%. The insulin secretion stimulation in test [3] was 12.9% (inactive). Also, in test [4], the viability decrease was 2.6% (inactive). Besides, the tube area decrease in test [5] is 6.3% (inactive). In [6], the GLP1 secretion stimulation was 8.3% (inactive). The inhibition of viability in test [7] was -12.1% (inactive). Besides, the viability decrease (inhibition) in [8] was 24.7% (inactive); in test [9], -20.4% (inactive). In addition, the z-score was 0.961 (inactive) in test [15] (MELAS cybrid survival, CellTiter-Glo 48 h, stronger effect = higher value) and 0.0493 in test [15] (Rieske KO mouse fibroblast survival, CellTiter-Glo 72 h). Further, the remaining NAD in test [13] is 10 nM (inactive). Moreover, the luciferase signal in test [14] was 60 AU (inactive).

Take `NP(N)(=O)NC(=O)c1ccc(F)cc1`: the nuclear beta-catenin stimulation in [2] (at 10 µM) was 0.1% (inactive); in [2] (stimulation, at 2 µM) it was 0.9%. Besides, the insulin secretion stimulation in test [3] is -0.7% (inactive). The viability decrease in test [4] is -1.25% (inactive). Besides, in test [5], the tube area decrease is -20.9% (inactive). Moreover, the GLP1 secretion stimulation in test [6] was 1.1% (inactive). Besides, the inhibition of viability in test [7] is -0.3% (inactive). The viability decrease (inhibition) in [8] is 31.5% (inactive); in [9], 6.6% (inactive). The red/green cell ratio (normalised) in [10] was 0.99 (inactive). Further, the results for the normalised cell number in test [10] (setting [18]) and in test [10] (setting [19]) were 0.92 and 0.91, respectively. Moreover, the fold change in test [12] (stronger effect = lower value) was 0.935 (inactive) and 0.913 (inactive); in test [12] (setting [20]) it was 0.958 and 0.851. Moreover, the cell count was 8980 and 8200 in test [12] (setting [21]); 9600 and 8990 in [12] (setting [22]). In addition, the remaining NAD in [13] is 10 nM (inactive). Moreover, in [16], the z-score is -0.31 (inactive).

With `CN1C(=O)COc2c(C(=O)NC3CN4CCC3CC4)cc(Cl)cc21` (stereo not given), the parasite load remaining in test [1] is 118% (inactive). Besides, the viability in [1] turned out to be 75.1%. Moreover, the nuclear beta-catenin stimulation in test [2] (at 10 µM) was 3.8% (inactive); in test [2] (stimulation, at 2 µM), 3.8%. Also, in test [3], the insulin secretion stimulation was 1.3% (inactive). Further, the viability decrease in test [4] was -9.5% (inactive). Moreover, the tube area decrease in test [5] was -0.8% (inactive). Further, the GLP1 secretion stimulation in [6] was 0% (inactive). Moreover, the inhibition of viability in test [7] was 5.23% (inactive). Besides, the viability decrease (inhibition) in test [8] is 18.3% (inactive); in [9] it was -7.8% (inactive). The results for the fold change in [12] (stronger effect = lower value) and in test [12] (setting [20]) were 0.858 (inactive) and 1.27, respectively. Also, the cell count in [12] (setting [21]) was found to be 8690; in test [12] (setting [22]), 10100. In addition, in test [16], the z-score is 0.255 (inactive).

As to `CN[C@@H](C)[C@H](O)c1ccccc1`, the nuclear beta-catenin stimulation was 1.4% (inactive) in test [2] (at 10 µM) and 0.6% in test [2] (stimulation, at 2 µM). The insulin secretion stimulation in test [3] was 0% (inactive). Moreover, in [4], the viability decrease is -2.5% (inactive). In test [5], the tube area decrease is -1.6% (inactive). The GLP1 secretion stimulation in [6] was 0.8% (inactive). For the same compound, in [7], the inhibition of viability was -12.5% (inactive). The viability decrease (inhibition) in [8] is 5.5% (inactive); in test [9] it was -4.6% (inactive). For the same compound, the inhibition (as a rule, the percentage by which the read-out fell short of the control) in test [17] was 16.5% (inactive).

These data come from PubChem BioAssay.
